Whole data set: some 25,000 sequences, median “ln(normalized median fluorescence intensity)” near 9.3, cut for the highest 2% near 10. This excerpt belongs to a sample that is enriched for the highest values.
test system: PF3D7_0420300 AP2 domain 1 (GST-tagged); test: gcPBM binding intensity (ln(normalized median fluorescence intensity)); higher = stronger DNA binding
Procedure, shortened: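 In this array assay, P. falciparum DNA-binding domains with a GST tag, expressed in E. coli, were applied for 1 h to primer-extended double-stranded 36-bp intergenic genomic probes and negative controls on an Agilent 4 × 180k array. Bound protein was visualised with Alexa488 anti-GST antibody at 488 nm. Binding intensity is the highest Masliner-normalised natural-log median intensity across replicate spots of either probe orientation.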

Row | Sequence | gcPBM binding intensity (ln)
1 | TATATATACATATACACACACACACCGATATATATA [CACACA_site8706] | 10.2
2 | ATATATTATATAAAAAGTACTAAAATAGTAAGATGT [XGTACX_site7493] | 9.65
3 | AGATATTTATTGAGTGCATGTTATAAAGGGAAAAAA [TGCATGCA_site88] | 9.32
4 | ATAACTTGTATATATACACACACACCCTTTCTTTTT [CACACA_site8600] | 10.1
5 | CATACACGCGGACACACACACACACGCATATATAAC [CACACA_site6427] | 10.4
6 | ATATATGATGTAAAAGCACACATATATATATATATA [CACACA_site9330] | 9.21
7 | CAAATACAGAAACACACACACATATACATATATATA [CACACA_site3498] | 9.97
8 | TACACAAAAATAAACACACACACATATATATATATA [CACACA_site1000] | 9.78
9 | ATAGTATACGGACACACACACACACCGATATATATA [CACACA_site5032] | 10.3
10 | AAATAATTCAAAAAAACACACAAATTACAAAATAAA [CACACA_site269] | 9.72
11 | ATAGTATACAGACACACACACACACGGATATAAATA [CACACA_site6914] | 10.3
12 | AAAAAAAAAAAAAAAACACACATACATACATACATA [CACACA_site6125] | 9.61
13 | ACTTGTAAGAAACACACACACACACCCATATATATA [CACACA_site796] | 10.4
14 | CATATATACGCATACACACACACACCCACACCCACA [CACACA_site1725] | 10.2
15 | TATATATATATAATAGTGCATAAATAAATATATAAA | 9.28
16 | AAAAAAAAAAGACACACACACAAAAAAAGATATATA [CACACA_site6645] | 10.2
17 | TATTTATATTTATATACACACATACATATTTATATT [CACACA_site6535] | 9.57
18 | GAGAGTAAAACAAATATACACACCATAAAGTTATAA [CACACA_site1686] | 9.49
19 | AAATTAATTAAATATACACACATATATAAATATATA [CACACA_site391] | 9.38
20 | ATATAAAATAGACACGCACACAAAAAAAAAAAAAAA [CACACA_site3522] | 9.5
21 | TCTTATAAACTCTGCACACATAATATATTAAATGAG [CACACA_site1936] | 9.31
22 | GCAAATCTTATATGAAGTACATATCTTATAAATAAA [XGTACX_site6903] | 8.96

Row | Sequence | gcPBM binding intensity (ln)
23 | GGTGTATGTTAAAGGAGTACATATATATATATATAT [XGTACX_site7727] | 9.3
24 | AAATAAATAAAAAACACACACAAATAAATAAATATA [CACACA_site2249] | 10.1
25 | CATACATACATACATACACACATACCTATATTTATA [CACACA_site6769] | 9.79
26 | CATTAAACCGTGGGAGCACACACACCCACCCACCCA [CACACA_site8000] | 9.87
27 | ATGAATTTATTACATTGTACATTTTTAAAAGGTTAC [XGTACX_site124] | 9.11
28 | TGCAACAAAATAAACACACACACACTAACACAAAAA [CACACA_site7567] | 10.1
29 | CACGCACGCAGACACACACACACACGCACATATATA [CACACA_site6303] | 10.3
30 | TACATATTTTTCTTTTCACACATGGAAAAAAAAGGT [CACACA_site5146] | 9.11
31 | CACACGCACGGACACACACACAAAAAAAAAAAGAAA [CACACA_site6378] | 9.7
32 | TAATAATTATTGCACGCACACAAAAACCTATAGATT [CACACA_site2931] | 9.45
33 | TTCTATATTTTAGCTGATAATATTATGAGCTTCACT [XGTACX_negctrl_site427] | 9.08
34 | AATATTTCTATATGAACATGCAATGTATCTTTTTAT [TGCATGCA_site738] | 9.13
35 | AATATATAAATATATACACACAAAAACATATATATA [CACACA_site1318] | 9.8
36 | AAAATTAAAATATATACACACATATATATATTAAAT [CACACA_site4419] | 9.57
37 | CACATACAGACATACACACACATATAGATTAATATA [CACACA_site6399] | 9.93
38 | AGCAAATCAGATAGTAGTACATTTAAATTAGACTTT [XGTACX_site4172] | 9.19
39 | AATCAAAACATTAAAAAGAAAAAATATATATATATA [CACACA_negctrl_site366] | 9.03
40 | ATATATCATAATAGAGGTACACATATTATATATATA [XGTACX_site782] | 9.29
41 | CCCCATATAATGAACACACACACTCCTCATAATTAA [CACACA_site628] | 10.2
42 | ACTTATATAAAACATTAACACACAAAGAAAAAAAAT [CACACA_site8529] | 9.96
43 | TTTCTTAAAATGTTATGTACATATTTCGTTTCAAAG [XGTACX_site6102] | 9.01
44 | CTCAATATTATTACTACACACAAATTAAAATTTTCC [CACACA_site4203] | 9.45

Row | Sequence | gcPBM binding intensity (ln)
45 | ATTTAACATATAAAATGTACATATATATATATATTT [XGTACX_site2525] | 9.25
46 | AATATAGATACATATACACACACACCCATACATATA [CACACA_site9137] | 10.1
47 | AAATTTGGCAAACACACACACACACCCACAGAGACA [CACACA_site4490] | 10.3
48 | ATAATAATATAAAAATGTACATATATTTATAATTGT [XGTACX_site3429] | 9.23
49 | TAATATTATTATTTTACACACTTTTTTCCTTTTATC [CACACA_site2457] | 9.45
50 | AAGAAAATATAAAATGCACACTATAAATTGTATATA [CACACA_site7928] | 9.51
51 | CACACCCACAGACACACACACACATATATATATATA [CACACA_site363] | 10.2
52 | CACATACAGACATACACACATACACATATACGCATA [CACACA_site1745] | 9.86
53 | AAATATTATACAAAAAAAAAAAAAAAAAAAATATAT [CACACA_negctrl_site52] | 9.39
54 | TACACCCATAGACACACACACACGCATAAAAAAAAA [CACACA_site8428] | 9.93
55 | TTTTCATTAAGATACTTATAATAGTTTATTAGTAAA [CACACA_negctrl_site586] | 8.77
56 | TATAAAATTTTTAAAAGTACATATTTTACATAATAC [XGTACX_site2193] | 9.1
57 | ATTATGCACGGACACACACACACACCCCTAAAAAAT [CACACA_site5426] | 10.2
58 | AAAAAAAAAAAACATACACACAAATAAATACATACA [CACACA_site6073] | 9.9
59 | AAAAAAAAAAAAAACACACACACACGCAAATACATA [CACACA_site6474] | 10.2
60 | TAATAAACCAAACTAAACAATATATCAAAAAGCACA [CACACA_negctrl_site269] | 9.75
61 | AAAAAAAAAAAACACACACACACACCGACACATACA [CACACA_site5576] | 10.2
62 | AAAAATTTGGCATACACACACACACCGACACAGACA [CACACA_site4489] | 10.1
63 | CACAAACAAAGACACACACACACACGCACAAAAATG [CACACA_site7193] | 10.1
64 | TGATAATAAGCATACACACACACACCCAAAAAAAAA [CACACA_site721] | 10.2
65 | ATAGAAGCTGTTGACGAAGAAAAAAAAAAAAAAAAA [CACACA_negctrl_site110] | 8.56

Reference: the supplement of paper PMC11417369
